Data reported in the supplement of paper PMC12494721.
Structures can show the parent of a compound that is named as a salt.

Key:
Settings in all cases: incubation time: 27 h, anaerobic, 37 °C;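 for the amine columns active = adjusted P below 0.05 in both replicates with a change the same way and a mean fold change under 0.8 or over 1.25; inactive = the rest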
[1] = test system: Clostridium sporogenes DSM 1664; assay: growth (OD595) fold change vs plate DMSO controls (fold change (ratio)); higher = more growth
Summary of the method: (§1)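 To obtain OD, 595 nm absorbance readings were blank-subtracted, corrected for compound background using 20 µM compound solutions in water, and multiplied by a calibration factor of 5. They came from 96-well mGAM cultures grown anaerobically for 27 h at 37 °C and shaken before reading. Growth is the fold change relative to the median of plate DMSO controls. Two biological replicates were averaged, and fold changes above 1.5 were set to NA.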

Escherichia coli IAI1 [2] = assay: as above
Summary of the method: as §1

[3] = test system: Klebsiella aerogenes DSM 30053; assay: as above
Summary of the method: as §1

[4] = test system: Ruminococcus gnavus DSM 108212; assay: as above
Summary of the method: as §1

[5] = test system: Klebsiella aerogenes DSM 30053; assay: fold change of Histamine concentration vs plate DMSO controls (fold change (ratio)); higher = more amine produced, active = hit call of the paper (significant change in both replicates, either direction)
Summary of the method: (§2)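 Each value is the fold change relative to DMSO-only wells on the same plate. Four gut bacterial strains were grown anaerobically in mGAM at 37 °C for 27 h in 80 µL wells, starting at OD 0.1 before a 1:1 dilution, with compounds at 20 µM final (sweeteners 50 µM). Whole cultures were extracted with cold acetonitrile/methanol containing 0.1% formic acid, centrifuged, and amines were quantified by LC–triple-quadrupole MS (dynamic MRM) against external calibration curves with within-batch drift correction. Values are means of 2 biological replicates.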

[6] = test system: Clostridium sporogenes DSM 1664; assay: fold change of Tryptamine concentration vs plate DMSO controls (fold change (ratio)); higher = more amine produced, active = hit call of the paper (significant change in both replicates, either direction)
Summary of the method: as §2

[7] = test system: Ruminococcus gnavus DSM 108212; assay: as above
Summary of the method: as §2

Escherichia coli IAI1 [8] = assay: fold change of Putrescine concentration vs plate DMSO controls (fold change (ratio)); higher = more amine produced, active = hit call of the paper (significant change in both replicates, either direction)
Summary of the method: as §2

[9] = test system: Klebsiella aerogenes DSM 30053; assay: as above
Summary of the method: as §2

Escherichia coli IAI1 [10] = assay: fold change of Cadaverine concentration vs plate DMSO controls (fold change (ratio)); higher = more amine produced, active = hit call of the paper (significant change in both replicates, either direction)
Summary of the method: as §2

[11] = test system: Klebsiella aerogenes DSM 30053; assay: as above
Summary of the method: as §2

[12] = test system: Ruminococcus gnavus DSM 108212; assay: fold change of 2-Phenylethylamine concentration vs plate DMSO controls (fold change (ratio)); higher = more amine produced, active = hit call of the paper (significant change in both replicates, either direction)
Summary of the method: as §2

SMILES	growth [1]	growth (Escherichia coli IAI1 [2])	growth [3]	growth [4]	fold change of Histamine concentration [5]	fold change of Tryptamine concentration [6]	fold change of Tryptamine concentration [7]	fold change of Putrescine concentration (Escherichia coli IAI1 [8])	fold change of Putrescine concentration [9]	fold change of Cadaverine concentration (Escherichia coli IAI1 [10])	fold change of Cadaverine concentration [11]	fold change of 2-Phenylethylamine concentration [12]
CC=C(C)C(=O)OC1C(OC(C)=O)C2(CO)C(O)CC3(C)C(=CCC4C5(C)CCC(OC6OC(C(=O)O)C(OC7OC(CO)C(O)C(O)C7O)C(O)C6OC6OC(CO)C(O)C(O)C6O)C(C)(CO)C5CCC43C)C2CC1(C)C (stereo not drawn) [Beta-Escin] (20 µM)	0.94	1	1.01	1.01	1.01 (inactive)	0.988 (inactive)	0.982 (inactive)	0.986 (inactive)	0.994 (inactive)	1.01 (inactive)	1 (inactive)	0.953 (inactive)
CN(C)CC/C=C1\c2ccccc2CSc2ccccc21 [Dosulepin hydrochloride] (20 µM)	1.07	0.99	0.968	0.844	0.887 (inactive)	1.17 (inactive)	0.961 (inactive)	1.03 (inactive)	0.941 (inactive)	1.01 (inactive)	1.06 (inactive)	0.952 (inactive)
CC(C)n1c(/C=C/C(O)CC(O)CC(=O)O)c(-c2ccc(F)cc2)c2ccccc21 (stereo not given) [Fluvastatin sodium salt] (20 µM)	0.95	0.995	0.987	0.918	0.914 (inactive)	0.881 (inactive)	1.04 (inactive)	1.02 (inactive)	1.05 (inactive)	1.07 (inactive)	1.03 (inactive)	0.984 (inactive)
O=C1c2ccccc2S(=O)(=O)N1CCCCN1CCN(c2ncccn2)CC1 [Ipsapirone] (20 µM)	1	0.977	0.973	0.939	0.94 (inactive)	1.04 (inactive)	0.997 (inactive)	0.992 (inactive)	0.997 (inactive)	1.02 (inactive)	1 (inactive)	1.01 (inactive)
C[C@H](N[C@@H](CCc1ccccc1)C(=O)O)C(=O)N1CCC[C@H]1C(=O)O [Enalaprilat dihydrate] (20 µM)	0.89	0.971	0.996	1.16	1.04 (inactive)	0.967 (inactive)	1.04 (inactive)	1 (inactive)	1.01 (inactive)	1.08 (inactive)	0.991 (inactive)	1.04 (inactive)
CCCN1CCCC[C@H]1C(=O)Nc1c(C)cccc1C [Ropivacaine hydrochloride] (20 µM)	1.02	0.971	0.964	0.779	1.13 (inactive)	1.13 (inactive)	1.02 (inactive)	0.946 (inactive)	1.04 (inactive)	1.03 (inactive)	0.961 (inactive)	1.01 (inactive)
COc1cc(C(=O)NS(=O)(=O)c2ccccc2C)ccc1Cc1cn(C)c2ccc(NC(=O)OC3CCCC3)cc12 [Zafirlukast] (20 µM)	0.542	0.946	0.99	0.355	1.05 (inactive)	0.371 (active)	0.582 (active)	0.977 (inactive)	1.02 (inactive)	1.02 (inactive)	1.01 (inactive)	0.814 (inactive)
O=P(O)(O)C(O)(Cn1ccnc1)P(=O)(O)O [Zoledronic acid hydrate] (20 µM)	1.08	0.974	0.978	1	1.08 (inactive)	0.973 (inactive)	0.629 (inactive)	0.987 (inactive)	1.02 (inactive)	1.05 (inactive)	1 (inactive)	0.627 (inactive)
O=C1NCN(c2ccccc2)C12CCN(CCCC(c1ccc(F)cc1)c1ccc(F)cc1)CC2 [Fluspirilene] (20 µM)	0.921	0.951	1.01	1.01	0.981 (inactive)	0.959 (inactive)	0.814 (inactive)	0.996 (inactive)	0.994 (inactive)	1.02 (inactive)	0.995 (inactive)	0.884 (inactive)
CC(=O)CC(c1ccc([N+](=O)[O-])cc1)c1c(O)c2ccccc2oc1=O (stereo not given) [Acenocoumarol] (20 µM)	0.894	1.02	1.02	0.886	0.909 (inactive)	0.94 (inactive)	1.01 (inactive)	1.05 (inactive)	0.989 (inactive)	1.01 (inactive)	1.01 (inactive)	1.02 (inactive)
Cn1c(=O)c2c(ncn2CCO)n(C)c1=O [Etofylline] (20 µM)	0.922	1.01	1.01	1.04	0.983 (inactive)	0.964 (inactive)	0.853 (inactive)	1.01 (inactive)	0.997 (inactive)	1.03 (inactive)	1 (inactive)	0.839 (inactive)
N=C(N)NC(=O)c1nc(Cl)c(N)nc1N [Amiloride hydrochloride dihydrate] (20 µM)	0.984	0.951	0.984	0.948	0.982 (inactive)	0.98 (inactive)	1.09 (inactive)	1.03 (inactive)	0.94 (inactive)	0.987 (inactive)	1.05 (inactive)	1.08 (inactive)
CC1(C)O[C@@H]2C[C@H]3[C@@H]4CCC5=CC(=O)CC[C@]5(C)[C@@]4(F)[C@@H](O)C[C@]3(C)[C@]2(C(=O)CCl)O1 [Halcinonide] (20 µM)	1.17	1.01	1.05	1.07	0.941 (inactive)	0.989 (inactive)	0.963 (inactive)	0.988 (inactive)	0.994 (inactive)	1.02 (inactive)	1.01 (inactive)	0.978 (inactive)
NS(=O)(=O)c1cc2c(cc1Cl)N=CNS2(=O)=O [Chlorothiazide] (20 µM)	1.05	1.06	1.03	0.966	1.05 (inactive)	0.97 (inactive)	0.998 (inactive)	1.05 (inactive)	1.03 (inactive)	0.97 (inactive)	1.01 (inactive)	1.01 (inactive)
CC(=O)O[C@]1(C(C)=O)CC[C@H]2[C@@H]3C=C(Cl)C4=CC(=O)[C@@H]5C[C@@H]5[C@]4(C)[C@H]3CC[C@@]21C [Cyproterone acetate] (20 µM)	1.17	0.908	0.894	0.639	0.982 (inactive)	0.986 (inactive)	0.938 (inactive)	1.02 (inactive)	1 (inactive)	0.999 (inactive)	0.996 (inactive)	0.927 (inactive)
O=C(O)CCNC(=O)c1ccc(/N=N/c2ccc(O)c(C(=O)O)c2)cc1 [Balsalazide disodium salt] (20 µM)	1	1	1.02	0.934	0.892 (inactive)	0.993 (inactive)	1.21 (inactive)	0.893 (inactive)	1.01 (inactive)	0.963 (inactive)	1.11 (inactive)	1.51 (active)
COc1ccc(-c2cc(=S)ss2)cc1 [Anethole-trithione] (20 µM)	0.802	1.01	0.968	1.04	1.04 (inactive)	1.18 (inactive)	1.07 (inactive)	1.01 (inactive)	0.972 (inactive)	1.01 (inactive)	0.986 (inactive)	1.07 (inactive)
CCOC(=O)C1=C(C)NC(C)=C(C(=O)OC)C1c1cccc([N+](=O)[O-])c1 (stereo not given) [Nitrendipine] (20 µM)	1.04	1.01	1.02	1.06	1.08 (inactive)	0.947 (inactive)	0.911 (inactive)	1.09 (inactive)	0.993 (inactive)	1.01 (inactive)	1.01 (inactive)	0.913 (inactive)
CC(C)NCC(O)COc1ccc(COCCOC(C)C)cc1 (stereo not given) [Bisoprolol hemifumarate] (20 µM)	1.1	0.975	0.97	0.79	0.965 (inactive)	1.2 (inactive)	1.09 (inactive)	1 (inactive)	0.846 (inactive)	0.99 (inactive)	1.13 (inactive)	1.09 (inactive)
CC[C@@H](CO)NCCN[C@@H](CC)CO [Ethambutol dihydrochloride] (20 µM)	0.97	1.02	1.01	0.965	0.958 (inactive)	0.996 (inactive)	1.04 (inactive)	1.05 (inactive)	0.987 (inactive)	0.954 (inactive)	1.01 (inactive)	1.09 (inactive)
CC(=O)N(O)CCCCCNC(=O)CCC(=O)N(O)CCCCCNC(=O)CCC(=O)N(O)CCCCCN [Deferoxamine mesylate] (20 µM)	0.934	0.997	0.996	1.06	0.926 (inactive)	1.04 (inactive)	1.18 (inactive)	0.952 (inactive)	0.951 (inactive)	0.996 (inactive)	1.03 (inactive)	1.29 (inactive)
CC(=O)Oc1ccccc1C(=O)O [Acetylsalicylic acid] (20 µM)	1.11	0.986	1.04	1.17	0.992 (inactive)	1.03 (inactive)	1.18 (inactive)	0.992 (inactive)	0.998 (inactive)	0.93 (inactive)	1.05 (inactive)	1.18 (inactive)
Clc1ccc2c(c1)CCc1cccnc1C2=C1CCNCC1 [Desloratadine] (20 µM)	0.922	0.981	0.992	0.972	1.07 (inactive)	1.11 (inactive)	0.962 (inactive)	1 (inactive)	1.01 (inactive)	0.976 (inactive)	0.987 (inactive)	1.02 (inactive)
Cc1cc(/C=C/c2ccc3cc(N(C)C)ccc3[n+]2C)c(C)n1-c1ccccc1 [Pyrvinium pamoate] (20 µM)	1.21	1.12	0.958	0.853	0.936 (inactive)	0.95 (inactive)	0.975 (inactive)	1.22 (inactive)	1.01 (inactive)	0.966 (inactive)	1.02 (inactive)	1.04 (inactive)
O=C(Nc1ccccc1)OCC(CN1CCCCC1)OC(=O)Nc1ccccc1 (stereo not given) [Diperodon hydrochloride] (20 µM)	1.11	0.998	0.962	0.942	1.05 (inactive)	0.94 (inactive)	0.952 (inactive)	0.975 (inactive)	1.03 (inactive)	1.03 (inactive)	0.976 (inactive)	0.923 (inactive)
